Several values for one entry are separate records, joined by “and”; a condition that tells them apart may be missing. Equal entries are not always repeated. Results filed as inconclusive are left out. Some compounds were tested as several samples or in several runs, with calls that do not always agree. Activity calls are given as the source filed them. Unless noted, calls come from the whole dose curve; as a rule, active = well fitted curve in the direction sought with a large enough effect; inconclusive = small, poorly fitted or top-dose-only effect, or another doubt; inactive = no such curve, though single readings can be large; an effect the other way counts as inactive or inconclusive.

Assay [1] is described as follows: A High-Content qHTS Against Drug Library for the Identification of Small Molecules that Inhibit DYT1 Early Onset Primary Dystonia-Associated Cell Pathology (AID 1645839; calls by dose curve; note: potency is the fitted concentration of half-maximal effect). The method in brief:
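Flp-In T-REx 293 cells with tetracycline-inducible EGFP-delE hTOR1A (WT EGFP-hTOR1A as reference), 800 cells/well; compound added with tetracycline, 48 h at 37 C. Fixed, permeabilized cells imaged; %pathology (punctate TorsinA) primary, cell count counterscreen.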
(In general: qHTS replaces the single test concentration by a dilution series.)

For assay [2], the target named is Cytochrome P450 2D6 (Homo sapiens) (UniProt P10635). Nature of the assay: Cytochrome P450 family 2 subfamily D member 6 (CYP2D6) small molecule antagonists: luciferase biochemical (cell-free) qHTS assay (AID 1645840; active = well fitted curve in the direction sought with a large enough effect in the repeat runs; an effect the other way counts as inactive or inconclusive; note: nearly all actives have a fitted effect of over 55% in size; note: potency is the fitted concentration of half-maximal effect; for activity change, negative = inhibition: % is set by controls: 0 for no effect and ±100 for the full control effect). The method in brief:
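P450-Glo luminescent screen: recombinant CYP2D6 enzyme–proluciferin substrate mix preincubated with compound 10 min at room temperature, then NADPH regeneration added for 1 h at room temperature. Detection reagent added for 20 min; luciferin light read as relative luminescence units.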

Assay [3] in a line: Cytotoxicity counterscreen for inhibitors of SARS-CoV-2 cell entry (AID 1645845; calls by dose curve; note: nearly all actives have a fitted effect of over 50% in size; for activity change, negative = cytotoxicity: % is set by controls: 0 for no effect and ±100 for the full control effect). The method in brief: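 HEK293-ACE2 cells (Expi293F stably expressing human ACE2) seeded overnight, then compound for 1 h plus 48 h at 37C. Viability as ATP content by luminescence; normalized to wells with cells and media-only wells.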
A short description of assay [4]: Primary qHTS to identify inhibitors of SARS-CoV-2 cell entry (AID 1645846; calls by dose curve; note: nearly all actives have a fitted effect of over 45% in size). The following applies: activity change, negative = inhibition: at 57.1 µM (top of the series) unless noted. Put shortly:
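Inhibition of spike-mediated entry was scored in human ACE2-transfected Expi293F cells. Particles were MLV-pseudotyped with Wuhan-Hu-1 S carrying a 19-aa C-terminal deletion; signal was luciferase after two days, scaled between spike PP and fusion-protein-free PP.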

The target of a further assay is Papain (Carica papaya) (UniProt P00784). Kind of assay: Primary qHTS assay for inhibitors of the protease papain (AID 1645873).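 Note: papain turnover of Z-FR-AMC read as the AMC fluorescence gain over 10 min; % is set by controls: 0 for no effect and ±100 for the full control effect.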
Assay [5] in a line: Primary qHTS for inhibitors of nuclear receptor binding SET domain protein 2 (NSD2) in an isogenic RCH-ACV NSD2 p.E1099K mutant (9B) (AID 1645876). For activity change, negative = viability loss: % is set by controls: 0 for no effect and ±100 for the full control effect. Note: nearly all actives have a fitted effect of over 70% in size. Note: potency is the fitted concentration of half-maximal effect.
A short description of assay [6]: Primary qHTS for inhibitors of nuclear receptor binding SET domain protein 2 (NSD2) in an RCH-ACV wild type WT cells (2C) (AID 1645877). Note: nearly all actives have a fitted effect of over 70% in size. Note: potency is the fitted concentration of half-maximal effect.
Assay [7] has as its target Cytochrome P450 2C9 (Homo sapiens) (UniProt P11712). Nature of the assay: Cytochrome P450 family 2 subfamily C member 9 (CYP2C9) small molecule antagonists: luciferase biochemical (cell-free) qHTS assay (AID 1645842; active = well fitted curve in the direction sought with a large enough effect in the repeat runs; an effect the other way counts as inactive or inconclusive; note: nearly all actives have a fitted effect of over 55% in size; note: potency is the fitted concentration of half-maximal effect). Put shortly:
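Luminescence, after 20 min with luciferin detection reagent, reflected CYP2C9 turnover during a 1 h NADPH-driven reaction at 37C. Enzyme-substrate mix contained 0.4% bovine serum albumin and was preincubated with compound 10 min at room temperature.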

Assay [8] concerns the target Cytochrome P450 3A4 (Homo sapiens) (UniProt P08684). Kind of assay: Cytochrome P450 family 3 subfamily A member 4 (CYP3A4) small molecule antagonists: luciferase qHTS assay (AID 1645841; active = well fitted curve in the direction sought with a large enough effect in the repeat runs; an effect the other way counts as inactive or inconclusive; note: nearly all actives have a fitted effect of over 45% in size). Put shortly:
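P450-Glo CYP3A4 enzyme with proluciferin substrate preincubated 10 min with compound at room temperature, then NADPH regeneration 1 h. Luciferin detection reagent added for 20 min; luminescence recorded. Ketoconazole positive control.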

Assay [9] is described as follows: Confirmatory qHTS to identify inhibitors of SARS-CoV-2 cell entry (AID 1645844; calls by dose curve; note: potency is the fitted concentration of half-maximal effect; nearly all actives have a fitted effect of over 45% in size). The method in brief: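 HEK293-ACE2 cells were pretreated 1 h with compound, then infected with MLV-based pseudoparticles bearing C-terminally truncated Wuhan-Hu-1 spike for 48 h at 37C; luciferase luminescence normalized to spike PP and bald PP wells.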

Chain of Cytochrome P450 3A4 (Homo sapiens) (P08684 whole entry, looked up): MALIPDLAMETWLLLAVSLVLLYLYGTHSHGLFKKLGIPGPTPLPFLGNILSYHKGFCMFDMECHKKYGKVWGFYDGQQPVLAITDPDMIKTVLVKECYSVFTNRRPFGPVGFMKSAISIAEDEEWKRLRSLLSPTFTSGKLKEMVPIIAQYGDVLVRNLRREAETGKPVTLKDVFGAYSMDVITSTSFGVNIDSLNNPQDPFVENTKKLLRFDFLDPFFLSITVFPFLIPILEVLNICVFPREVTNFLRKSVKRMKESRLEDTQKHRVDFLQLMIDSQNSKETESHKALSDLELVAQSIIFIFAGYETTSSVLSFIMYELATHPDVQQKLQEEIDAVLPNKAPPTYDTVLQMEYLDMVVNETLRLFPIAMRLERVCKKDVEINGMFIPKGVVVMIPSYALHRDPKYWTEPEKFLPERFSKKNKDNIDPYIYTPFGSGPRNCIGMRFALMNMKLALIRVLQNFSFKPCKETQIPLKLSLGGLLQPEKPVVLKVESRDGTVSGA
Chain of Cytochrome P450 2D6 (Homo sapiens) (P10635 whole entry, looked up): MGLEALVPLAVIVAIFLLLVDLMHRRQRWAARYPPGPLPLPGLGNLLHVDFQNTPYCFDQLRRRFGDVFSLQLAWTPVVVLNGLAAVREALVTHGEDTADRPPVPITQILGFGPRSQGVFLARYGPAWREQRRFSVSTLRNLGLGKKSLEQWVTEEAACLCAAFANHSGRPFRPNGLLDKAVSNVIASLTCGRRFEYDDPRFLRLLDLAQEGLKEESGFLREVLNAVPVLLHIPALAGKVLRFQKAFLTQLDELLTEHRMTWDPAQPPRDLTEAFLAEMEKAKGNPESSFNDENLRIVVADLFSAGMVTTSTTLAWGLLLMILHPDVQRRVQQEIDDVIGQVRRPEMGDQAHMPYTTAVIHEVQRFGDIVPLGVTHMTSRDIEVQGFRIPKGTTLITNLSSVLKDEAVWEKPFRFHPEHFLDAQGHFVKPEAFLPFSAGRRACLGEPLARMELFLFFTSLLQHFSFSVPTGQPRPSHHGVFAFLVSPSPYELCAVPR
Chain of Papain (Carica papaya) (P00784 whole entry, looked up, the tested form may be a part): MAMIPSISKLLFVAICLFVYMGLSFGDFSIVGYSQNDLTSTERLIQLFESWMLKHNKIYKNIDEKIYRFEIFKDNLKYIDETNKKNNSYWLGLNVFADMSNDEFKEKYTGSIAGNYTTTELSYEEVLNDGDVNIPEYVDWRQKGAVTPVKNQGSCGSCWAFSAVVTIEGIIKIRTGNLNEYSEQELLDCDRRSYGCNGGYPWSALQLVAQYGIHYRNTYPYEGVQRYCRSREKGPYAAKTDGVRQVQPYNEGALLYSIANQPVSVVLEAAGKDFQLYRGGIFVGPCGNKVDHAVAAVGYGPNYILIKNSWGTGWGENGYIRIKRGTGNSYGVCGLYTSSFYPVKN
Chain of Cytochrome P450 2C9 (Homo sapiens) (P11712 whole entry, looked up): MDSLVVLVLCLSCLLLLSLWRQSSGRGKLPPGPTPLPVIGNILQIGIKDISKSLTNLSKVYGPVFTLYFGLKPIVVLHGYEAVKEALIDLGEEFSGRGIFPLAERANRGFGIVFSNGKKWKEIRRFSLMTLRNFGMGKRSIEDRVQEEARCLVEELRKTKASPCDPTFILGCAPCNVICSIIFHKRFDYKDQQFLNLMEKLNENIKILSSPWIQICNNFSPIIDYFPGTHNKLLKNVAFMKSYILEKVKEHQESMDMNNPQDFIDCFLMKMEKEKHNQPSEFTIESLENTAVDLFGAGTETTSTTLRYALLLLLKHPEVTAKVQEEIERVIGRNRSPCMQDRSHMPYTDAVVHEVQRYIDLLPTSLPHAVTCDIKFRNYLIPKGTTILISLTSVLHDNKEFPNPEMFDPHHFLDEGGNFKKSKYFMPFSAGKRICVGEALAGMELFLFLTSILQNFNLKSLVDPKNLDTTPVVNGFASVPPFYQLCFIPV

Regarding `Cc1cccc(C)c1NC(=O)CN1CCCC1=O`, the Potency entry (in [1]; in assay [2]; in [3]; in the assay with Papain (Carica papaya); in [5]; in [6]) was “inactive” each time. In [4], the activity change, negative = inhibition was -12.8%.
As for `CCOP(=S)(OCC)Oc1cc(C)nc(C(C)C)n1`, the Potency result in assay [1], in assay [2], in assay [5] and in [6] was “inactive” throughout. For the same compound, in assay [7], the Potency was 1.95 µM (active).
Regarding `CCOC(=O)C1(c2ccccc2)CCN(CCC(C#N)(c2ccccc2)c2ccccc2)CC1`, the Potency entry in assay [1] was “inactive”. In addition, the Potency was 1.74 µM (active) in assay [2], 1.55 µM (active) in assay [7], 5.96 µM (active) in [5] and 5.96 µM (active) in [6].
In the case of `Oc1cccc2cccnc12`, the Potency is 31.6 µM (active) and inactive in [1]; 15.4 µM (active) and inactive in assay [5]; 34.4 µM (active) and inactive in [6]. Besides, the Potency entry in [2] and in assay [3] was “inactive” each time. The result in assay [8] was inactive. Also, the activity change, negative = inhibition in assay [4] was -23.4%.
`NN=C(N)N`: the Potency entry (in [1]; in assay [2]; in assay [7]; in assay [3]; with Papain (Carica papaya); in assay [5]) was “inactive” each time. Also, the Potency entry in [6] was “inactive”. Further, the activity change, negative = inhibition in [4] amounted to 4.5%.
As for `COC[C@@H](NC(C)=O)C(=O)NCc1ccccc1`, the Potency entry in assay [1], in assay [2], in assay [3], in [4], in assay [5] and in [6] was “inactive” throughout.
Consider `CC(C)(N)Cc1ccc(Cl)cc1`, for which the Potency result in [1], in [7], in [5] and in assay [6] was “inactive” each time. Besides, the Potency in assay [2] is 6.17 µM (active).
For `CCCN1CCC[C@@H]2Cc3nc(N)ncc3C[C@H]21`, the Potency entry (in assay [1]; in assay [7]; in the assay with Papain (Carica papaya); in assay [5]; in [6]) was “inactive” in each case. Moreover, the Potency in assay [2] was 9.77 µM (active).
In the case of `CC(C)NCC(O)c1ccccc1Cl` (stereo not given), the Potency result in assay [1], in [3], in [4], in assay [5] and in assay [6] was “inactive” throughout. Besides, in [2], the Potency is 11 µM (active).
Consider `NCCc1cc(O)c(O)cc1O`, for which the Potency result in [1] and in assay [2] was “inactive” in each case.
`CC(C)=CCOc1c2occc2cc2ccc(=O)oc12`: the Potency entry (in assay [1]; in the assay with Papain (Carica papaya)) was “inactive” in each case. The values for the Potency in assay [2] and in assay [7] were 0.871 µM (active) and 0.347 µM (active), respectively.
`CCN(CC)CCOC(=O)C(O)(c1ccccc1)c1ccccc1`: the Potency result in assay [1], in assay [7], in [5] and in [6] was “inactive” throughout. For the same compound, the Potency in [2] is 5.49 µM (active).
In the case of `COc1ccccc1N1CCNCC1`, the Potency entry (in [1]; in [2]; in assay [7]; with Papain (Carica papaya)) was “inactive” in each case. Also, in assay [8], the compound was classed as inactive.
With `Cc1cccc(C)c1NC1=NCCCS1`, the Potency entry (in [1]; in [3]; with Papain (Carica papaya); in assay [5]; in assay [6]) was “inactive” in each case. Moreover, the Potency in assay [2] was 15.5 µM (active). In addition, the activity change, negative = inhibition in assay [4] was -11.5%.
Take `Oc1ccccc1-c1ccccc1`: the Potency result in [1], in [2], in [7], in assay [3], in assay [4] and in assay [5] was “inactive” throughout. Moreover, the Potency entry in assay [6] is “inactive”.
For the compound `NCC(CC(=O)O)c1ccc(Cl)cc1` (stereo not given), in [1], the % pathology change, negative = correction was 14.6% [at 0.369 µM] (inactive). For the same compound, the values for the activity change, negative = inhibition in assay [2], in assay [7] and in [4] were 14.3% [at 0.91 µM] (inactive), 15.7% [at 0.91 µM] (inactive) and 0.754% [at 0.702 µM], respectively. In assay [3], the activity change, negative = cytotoxicity is 1.92% [at 0.702 µM] (inactive). In the assay with Papain (Carica papaya), the Potency result was “inactive”. Besides, the activity change, negative = viability loss in [5] is 3.1% [at 0.588 µM] (inactive). Further, the activity change, negative = cell killing in [6] is -19.2% [at 0.588 µM] (inactive).
Consider `NP(N)(=O)NC(=O)c1ccc(F)cc1`, for which the Potency result in [1], in [2], in assay [7], in [5] and in assay [6] was “inactive” each time.
Regarding `NCC(O)c1ccc(O)cc1` (stereo not given), the Potency result (in [1]; in assay [2]; in assay [7]; in [3]; in [4]; in the assay with Papain (Carica papaya)) was “inactive” in each case.
For `C=C1CC[C@@]2(O)[C@H]3Cc4ccc(O)c5c4[C@@]2(CCN3CC2CC2)[C@H]1O5`, the Potency result in [1], in assay [7], in assay [5] and in assay [6] was “inactive” throughout. The Potency in assay [2] is 2.75 µM (active).
For the compound `CN(C)CCc1ccc(O)cc1`, the Potency result in assay [1], in assay [2], in [7], in [5] and in assay [6] was “inactive” each time.
On to `C[C@]12CC[C@H]3[C@@H](CCC4=CC(=O)CC[C@@H]43)[C@@H]1CC[C@@H]2OC(=O)CCc1ccccc1`, for which the Potency result in assay [1], in [2], in assay [3] and in assay [6] was “inactive” each time. For the same compound, the call in assay [8] was inactive. Moreover, the Potency in [7] is 27.5 µM (active). In assay [4], the activity change, negative = inhibition is 2.01%.
Turning to `CC1OC(C)OC(C)O1` (stereo not given), the Potency entry in [1], in assay [2], in assay [7], in [5] and in assay [6] was “inactive” throughout.
Consider `Clc1cccc(N2CCNCC2)c1`, for which the Potency result in assay [1], in assay [7], in assay [5] and in assay [6] was “inactive” throughout. The Potency in assay [2] is 8.71 µM (active).
For `CCN(CC)CCN1C(=O)CN=C(c2ccccc2F)c2cc(Cl)ccc21`, the Potency result in assay [1], in assay [7] and in assay [5] was “inactive” throughout. Further, in assay [2], the Potency is 13.8 µM (active).
As to `N[C@@H](Cc1ccc(N(CCCl)CCCl)cc1)C(=O)O`, the Potency result in assay [1] and in [3] was “inactive” in each case. Moreover, the Potency was 19.5 µM (active) in [2]; 0.681 µM (active) in [9]; 2.99 µM (active) and 2.63 µM (active) in assay [5]; 2.66 µM (active) and 2.35 µM (active) in [6].
With `FC(F)(F)c1cccc(C2=CCN(CCc3ccc4ccccc4c3)CC2)c1`, the Potency entry in assay [1], in assay [7], in [3], in assay [5] and in assay [6] was “inactive” in each case. The Potency in [2] is 0.0098 µM (active).
For the compound `CC(C)CC(N(C)C)C1(c2ccc(Cl)cc2)CCC1` (stereo not given), the Potency entry in assay [1], in [3] and in assay [5] was “inactive” in each case. In [2], the Potency is 4.36 µM (active). Also, the activity change, negative = inhibition in assay [4] worked out at 2.03%.
`CCC(C(N)=O)N1CCCC1=O` (stereo not given): the Potency result in assay [1], in assay [2], in [7], in assay [3], in [5] and in assay [6] was “inactive” in each case. For the same compound, in [4], the activity change, negative = inhibition is -16.2%.
As to `CC(=O)Nc1cc([As](=O)(O)O)ccc1O`, the Potency result in assay [1], in [2], in assay [3], in assay [5] and in assay [6] was “inactive” in each case. Besides, the activity change, negative = inhibition in assay [4] was -7.63%.
